The subject of the first assay is Fibrinogen (Alexa647-labelled). Kind of assay: fibrinogen binders on compound microarrays, profiling panel, artefact control for SMM control-protein annotation, biochemical, small-molecule microarray, 635/667 nm fluorescence (AID 1131).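 Further: z-score merges 667 nm fluorescence with per-spot signal-to-noise over triplicate slides.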 Conditions: fibrinogen-A647 binding fluorescence, higher = more signal.
In the case of `COCCOC(=O)N1C(=O)[C@@]2(c3cc(C#CC4=CCCCC4)ccc31)[C@H](C(=O)N1CCN(c3ncccn3)CC1)[C@H]1C(=O)O[C@H](c3ccccc3)[C@H](c3ccccc3)N1[C@@H]2c1ccc(OCCO)cc1`, the composite z-score turned out to be 0.229.

For the molecule `C=CCOC(=O)[C@@H]1[C@H]2C(=O)O[C@H](c3ccccc3)[C@H](c3ccccc3)N2[C@H](c2ccc(OCCOC(=O)[C@H]3C[C@H]4C(=O)N[C@@H](CC(C)C)C(=O)N4[C@H]3c3cccc(OCCO)c3)cc2)[C@@]12C(=O)Nc1ccc(I)cc12`, the composite z-score stood at 0.587.

Turning to `CC(C)N1C(=O)c2ccccc2[C@](C)(C(=O)NCCCN(C)C)[C@@H]1c1ccc(CO)cc1`, the composite z-score was found to be 0.562.

`CC(=O)NCCCC[C@@H]1NC(=O)[C@@H]2C[C@H](C(=O)NCCCCCC[N+](C)(C)C)[C@H](c3cccc(OCCO)c3)N2C1=O` showed a composite z-score of 0.416.

`CCCCN1CC=CC23O[C@@H]4C=CCCOC(=O)C4[C@H]2C(=O)N(CCCO)[C@@H]3C1=O` (stereo partly drawn): the composite z-score is -1.42.

`C=CCC(OC(C)=O)[C@@H]1[C@@H](N(Cc2cc3ccccc3o2)C(=O)c2cccc3ccccc23)c2cc(OCCCO)ccc2N1C(=O)Cc1ccc(OC)cc1` (stereo partly drawn) gave a composite z-score of 0.412.

With `C=CCN1C(=O)[C@]2(COC(c3ccc(OCCCO)cc3)=N2)Cc2ccccc21`, the composite z-score was 0.885.

For `C=C[C@H](C)[C@H](OC(=O)Nc1ccc(OC)cc1)c1ccc(O)c2ccccc12`, the composite z-score is 0.604.

As to `COc1ccccc1CN1C(=O)c2ccccc2[C@](Cc2ccccc2I)(C(=O)NC2CC2)[C@@H]1c1ccc(CO)cc1`, the composite z-score turned out to be 0.987.

In turn, `C=CC[C@@]1(C(N)=O)N=C(c2ccc(OCCCO)cc2)O[C@@H]1c1ccccc1N=[N+]=[N-]` registered a composite z-score of 0.183.

`CCN(CC)c1ccc(N2CC=CC34O[C@@H]5C=CCOC(=O)[C@@H]5[C@H]3C(=O)N(CCCCCO)[C@@H]4C2=O)cc1` (stereo partly drawn) had a composite z-score of -1.59.

`COCCOC(=O)N1C(=O)[C@@]2(c3cc(C#CCC(C(=O)OC)C(=O)OC)ccc31)[C@H](c1ccc(OCCO)cc1)N1[C@H](c3ccccc3)[C@H](c3ccccc3)OC(=O)[C@H]1[C@@H]2C(=O)NC[C@H](O)c1ccccc1` yielded a composite z-score of 0.952.

The target in another assay is Follistatin (Homo sapiens) (UniProt P19883). In words: follistatin binders on small-molecule microarrays, primary screen, biochemical, small-molecule microarray, 635/667 nm fluorescence (AID 1132). To be noted: FST binding, 635 nm fluorescence, higher = more signal.
Follistatin (Homo sapiens), sequence (P19883 whole entry, looked up): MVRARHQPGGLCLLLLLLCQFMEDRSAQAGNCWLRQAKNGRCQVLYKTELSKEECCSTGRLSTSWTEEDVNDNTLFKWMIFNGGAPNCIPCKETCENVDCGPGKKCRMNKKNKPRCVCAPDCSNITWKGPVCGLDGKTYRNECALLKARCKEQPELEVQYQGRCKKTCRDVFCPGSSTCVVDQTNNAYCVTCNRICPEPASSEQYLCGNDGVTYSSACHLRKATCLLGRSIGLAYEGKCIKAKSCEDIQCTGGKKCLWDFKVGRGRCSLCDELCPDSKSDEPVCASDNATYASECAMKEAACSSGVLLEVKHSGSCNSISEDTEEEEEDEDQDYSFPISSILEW
For the molecule `C=CC[C@]1(C(=O)O)N=C(c2ccc(OCCCO)cc2)O[C@H]1c1ccccc1CN=[N+]=[N-]`, the composite z-score was determined as 0.349.

Molecule `C[N+](C)(C)CCCCNC(=O)[C@H]1C[C@H]2C(=O)N3CCC[C@H]3C(=O)N2[C@H]1c1ccc(O)cc1` registered a composite z-score of 1.46.

With `[N-]=[N+]=NCc1ccccc1[C@@H]1OC(c2ccc(OCCCO)cc2)=N[C@]1(Cc1ccccc1)C(=O)O`, the composite z-score was determined as 0.592.

Molecule `CN(C)CCCN1C(=O)[C@@]2(c3ccc([N+](=O)[O-])cc3)CC(=O)N(C3CCCCC3)[C@@H]2c2ccc(CO)cc21` returned a composite z-score of 0.0687.

For the molecule `CCOC1=C2C(c3ccc(C)cc3)N(S(=O)(=O)c3ccc(C)cc3)CC2n2c(=O)n(-c3ccccc3)c(=O)n2C1` (stereo not drawn), the composite z-score is 0.876.

`O=C1c2ccccc2[C@](Cc2ccccc2I)(C(=O)O)[C@H](c2ccc(CO)cc2)N1Cc1ccccc1C(F)(F)F` showed a composite z-score of 0.72.

In turn, `CCCCCCCCCCC(O)C1C=CC2C(=O)N(c3ccccc3)C(=O)C2N1Nc1ccc([N+](=O)[O-])cc1` (stereo not drawn) came in with a composite z-score of 0.8.

As to `CCOC(=O)C1=CC[C@@H](c2cccc(Cl)c2)N(S(=O)(=O)c2ccc(C)cc2)[C@H]1c1ccc(C#N)cc1`, the composite z-score is 0.938.

`CCCCCCC#C[Si](O[C@H](c1ccccc1)c1cn([C@H](C)c2ccccc2)nn1)(C(C)C)C(C)C`: the composite z-score came out at 0.441.

`O=C(NCC(F)(F)F)[C@@H]1c2ccccc2C(=O)N(Cc2ccccc2)[C@H]1c1ccc(CO)cc1` had a composite z-score of -1.25.

The molecule `O=C1OCC=C[C@H]2OC34C=CCN(c5ccc(Cl)cc5)C(=O)[C@H]3N(CCCO)C(=O)[C@@H]4[C@@H]12` (stereo partly drawn) showed a composite z-score of -0.706.

Turning to `CCOC(=O)N1C(c2ccc(OCCCO)cc2)=NC(C(=O)OC)N1C(=O)OCC` (stereo not drawn), the composite z-score is 1.31.

As for `Cc1ccc(S[C@]2(C(=O)NCC(F)(F)F)CC(=O)N(C3Cc4ccccc4C3)[C@@H]2c2ccc(CO)cc2I)cc1`, the composite z-score is -1.14.

In the case of `[N-]=[N+]=Nc1ccccc1C[C@]1(C(=O)N2CCCCC2)N=C(c2ccc(OCCCO)cc2)O[C@H]1c1ccccc1N=[N+]=[N-]`, the composite z-score worked out at 1.18.

In turn, `C=CCNC(=O)[C@H]1[C@@H]2C(=O)O[C@@H](c3ccccc3)[C@@H](c3ccccc3)N2[C@@H](c2ccc(O)cc2)[C@]12C(=O)Nc1ccc(C#Cc3ccc(OC)cc3)cc12` gave a composite z-score of 1.16.

On to `[N-]=[N+]=NCc1ccccc1C[C@]1(C(=O)NCc2ccccc2)COC(c2ccc(OCCCO)cc2)=N1`, for which the composite z-score stood at 0.101.

On to `O=C1OCC=C[C@H]2OC34C=CCN(CCN5CCOCC5)C(=O)[C@H]3N(CCCCCCO)C(=O)[C@@H]4[C@@H]12` (stereo partly drawn), for which the composite z-score was found to be 0.277.

Consider `[N-]=[N+]=Nc1ccccc1[C@H]1OC(c2ccc(OCCCO)cc2)=N[C@@]1(CCS(=O)(=O)c1ccccc1)C(=O)N1CCOCC1`, for which the composite z-score was 1.3.

The molecule `COC(=O)[C@@]1(Cc2ccccc2)[C@H]2c3cc(C(=O)N(C)C)n(Cc4cc(F)c(F)c(F)c4)c3C[C@H]2CN1C(=O)c1ccccc1` registered a composite z-score of 0.83.

The molecule `O=C1O[C@H](c2ccccc2)[C@H](c2ccccc2)N2[C@H]1[C@@H](C(=O)N1CCCCCCC1)[C@]1(C(=O)Nc3ccc(C#CC4=CCCCC4)cc31)[C@H]2c1ccc(O)cc1` returned a composite z-score of 1.56.

Molecule `[N-]=[N+]=NCc1ccccc1C[C@]1(C(N)=O)N=C(c2ccc(OCCCO)cc2)O[C@H]1c1ccccc1N=[N+]=[N-]` gave a composite z-score of 0.847.

With `C=CCOC(=O)[C@H]1[C@@H]2C(=O)O[C@@H](c3ccccc3)[C@@H](c3ccccc3)N2[C@@H](c2ccc(OCCOC(=O)[C@H]3C[C@H]4C(=O)N[C@@H](CCCC[N+](C)(C)C)C(=O)N4[C@H]3c3ccc(O)cc3)cc2)[C@]12C(=O)Nc1ccccc12`, the composite z-score was 1.16.

In the case of `CC(C)NC(=O)[C@@]1(c2ccc([N+](=O)[O-])cc2)CC(=O)N(C(C)C)[C@@H]1c1ccc(CO)cc1`, the composite z-score is -0.849.

`COc1ccc([Si](C)(C)[C@@H]2[C@@H](CCn3cc([C@H](O)c4ccccc4)nn3)O[C@]3(C(=O)N(C)c4ccccc43)[C@H]2C)cc1` showed a composite z-score of 0.0274.

`COCCOC(=O)N1C(=O)[C@@]2(c3cc(C#CC4=CCCCC4)ccc31)[C@H](C(=O)N1CCN(c3ncccn3)CC1)[C@H]1C(=O)O[C@H](c3ccccc3)[C@H](c3ccccc3)N1[C@@H]2c1ccc(OCCO)cc1` came in with a composite z-score of 1.29.

Regarding `C=CCOC(=O)[C@@H]1[C@H]2C(=O)O[C@H](c3ccccc3)[C@H](c3ccccc3)N2[C@H](c2ccc(OCCOC(=O)[C@H]3C[C@H]4C(=O)N[C@@H](CC(C)C)C(=O)N4[C@H]3c3cccc(OCCO)c3)cc2)[C@@]12C(=O)Nc1ccc(I)cc12`, the composite z-score amounted to 1.38.

In the case of `CC(C)N1C(=O)c2ccccc2[C@](C)(C(=O)NCCCN(C)C)[C@@H]1c1ccc(CO)cc1`, the composite z-score was -0.106.

On to `CC(=O)NCCCC[C@@H]1NC(=O)[C@@H]2C[C@H](C(=O)NCCCCCC[N+](C)(C)C)[C@H](c3cccc(OCCO)c3)N2C1=O`, for which the composite z-score worked out at 1.39.

For `CCCCN1CC=CC23O[C@@H]4C=CCCOC(=O)C4[C@H]2C(=O)N(CCCO)[C@@H]3C1=O` (stereo partly drawn), the composite z-score amounted to 0.274.

Turning to `C=CCC(OC(C)=O)[C@@H]1[C@@H](N(Cc2cc3ccccc3o2)C(=O)c2cccc3ccccc23)c2cc(OCCCO)ccc2N1C(=O)Cc1ccc(OC)cc1` (stereo partly drawn), the composite z-score is 1.02.

Take `C=CCN1C(=O)[C@]2(COC(c3ccc(OCCCO)cc3)=N2)Cc2ccccc21`: the composite z-score worked out at 1.08.

As for `C=C[C@H](C)[C@H](OC(=O)Nc1ccc(OC)cc1)c1ccc(O)c2ccccc12`, the composite z-score amounted to 0.782.

On to `COc1ccccc1CN1C(=O)c2ccccc2[C@](Cc2ccccc2I)(C(=O)NC2CC2)[C@@H]1c1ccc(CO)cc1`, for which the composite z-score was 1.32.

Regarding `C=CC[C@@]1(C(N)=O)N=C(c2ccc(OCCCO)cc2)O[C@@H]1c1ccccc1N=[N+]=[N-]`, the composite z-score was found to be 1.34.

As for `CCN(CC)c1ccc(N2CC=CC34O[C@@H]5C=CCOC(=O)[C@@H]5[C@H]3C(=O)N(CCCCCO)[C@@H]4C2=O)cc1` (stereo partly drawn), the composite z-score was -0.915.

`COCCOC(=O)N1C(=O)[C@@]2(c3cc(C#CCC(C(=O)OC)C(=O)OC)ccc31)[C@H](c1ccc(OCCO)cc1)N1[C@H](c3ccccc3)[C@H](c3ccccc3)OC(=O)[C@H]1[C@@H]2C(=O)NC[C@H](O)c1ccccc1` showed a composite z-score of 1.29.

Source of the values: PubChem BioAssay.
